Results from PubChem BioAssay AID652136 (The Scripps Research Institute Molecular Screening Center, 2013).
Hit rate of the full screen: of about 2,400 compounds, about 1,900 (79%) were called active. So high a share suggests a set chosen from earlier hits. These entries were drawn from the full list. Values without a mark were called inactive.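 Rule for the calls: active = inhibition above the mean of all tested compounds plus 3 SD (cut at about 3% in these data); inactive = the rest.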

experiment: StAR reporter signal changes without DAX1, counter-screen for DAX1 inhibitor project, cell-based, luminescence, AF-2 mutant SF-1, transactivation (AID 652136); details: HEK293 StAR-luciferase, SF-1 AF2 mutant, at 6.8 µM, hits give high values;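 note: 0% = DAX-1 transfected cells with DMSO and 100% = cells without DAX-1 with DMSO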

Row | Structure (SMILES) | inhibition
1 | O=C(c1cnn2ccccc12)N1CCc2ccccc21 | 6.23% (active)
2 | C(=N\Nc1ccc2ccccc2n1)/c1ccc2c(c1)OCO2 | 2.84%
3 | O=C(O)c1cccc(N=NN2CCCCCC2)c1 | 8.65% (active)
4 | COc1cc(OC)c(C(=O)NNC(=O)c2ccc(NS(=O)(=O)c3cccs3)cc2)cc1OC | -0.43%
5 | COc1ccccc1CCC(=O)OCC(=O)N1CCN(S(=O)(=O)c2ccc(C)cc2C)CC1 | 1.55%
6 | CC1CCN(CCCNC(=O)CN2C(=O)CSc3ccc(S(=O)(=O)N4CCCCC4)cc32)CC1 | 1.65%
7 | C/C(=N\NC(=O)c1ccccc1F)c1ccccn1 | -9.06%
8 | O=C(Nc1ccc2c(c1)CCC2)c1ccc(Br)s1 | 5.35% (active)
9 | OC(c1ccccc1)c1nc(-c2cnc3ccccc3c2)cs1 (stereo not drawn) | 6.87% (active)
10 | Clc1ccc(Nc2nc(-c3cccs3)cs2)nc1 | 7.52% (active)
11 | Cn1ccnc1SCC(=O)Nc1ccc2c(c1)OCCO2 | 5.39% (active)
12 | O=C(NCCc1c[nH]c2ccccc12)c1cc2ccccc2oc1=O | 7.29% (active)
13 | O=C(NCC1CCCO1)c1cc2c(s1)CCCC2 (stereo not drawn) | 4.63% (active)
14 | Cc1cc(C)c(C)c(S(=O)(=O)N2CCN(C(=O)c3ccc4c(=O)n5c(nc4c3)CCC5)CC2)c1C | -0.34%
15 | Nc1c(C(=O)Nc2ccc3c(c2)OCCO3)nnn1Cc1ccccc1 | 7.14% (active)
16 | Cc1cccc(NC(=O)/C=C/c2ccc3c(c2)OCO3)n1 | 6.21% (active)
17 | c1ccc(Cc2c(-c3ccco3)nc3c4ccccc4ccn23)cc1 | 8.27% (active)
18 | Cc1ccc(-c2nc3ccccc3[nH]2)cc1N | 8.86% (active)
19 | CCCc1cc(C(=O)Nc2ccc(C(=O)OC)cc2)cs1 | 3.67% (active)
20 | Cc1c(C(=O)Nc2ccccn2)oc2ccc(Br)cc12 | 8.11% (active)
21 | O=[N+]([O-])c1ccc2oc(-c3cccc(O)c3)nc2c1 | 8.65% (active)
22 | Cc1ccc(-c2nc3ccc(Br)cn3c2Cc2ccccc2C(F)(F)F)cc1 | 3.81% (active)
23 | O=C(NC(=S)NC1CCCCC1)c1ccc(Cl)cc1 | 4.24% (active)
24 | CCc1ccc2oc(-c3ccc(N)cc3)nc2c1 | 4.11% (active)
25 | O=C(Nc1ccn(Cc2ccccc2)n1)c1n[nH]c([N+](=O)[O-])c1Cl | 3.58% (active)
26 | CC(C)c1ccc(Nc2nnc(SCC(=O)c3nnc(-c4ccccc4)o3)s2)cc1 | 5.91% (active)

Row | Structure (SMILES) | inhibition
27 | O=C(Nc1ccc2ccccc2c1[N+](=O)[O-])c1ccccc1 | 6.14% (active)
28 | NS(=O)(=O)c1ccc2nc(NC(=O)C3=COCCO3)sc2c1 | 5.19% (active)
29 | CC(C)(C)c1csc(NC2=NS(=O)(=O)c3ccccc32)n1 | 7.77% (active)
30 | COc1ccc(OCc2cc(C(=O)N3CCCC3)no2)c2ccccc12 | 6.26% (active)
31 | Cc1ccc(S(=O)Cc2ccc(C(=O)N3CCN(C4CCCCC4)CC3)o2)cc1 (stereo not drawn) | 2.33%
32 | Cc1ccccc1Nc1nc(N)nc(CSc2ccccc2)n1 | 9.51% (active)
33 | COc1ccccc1-c1cc(C(=O)N2CCCCC2)no1 | 7.48% (active)
34 | CN1OC[C@@H]2CN[C@H](c3ccc(-c4ccccc4)cc3)C[C@@H]21 | 5.72% (active)
35 | Nc1ccc(C(=O)Nc2ccccc2N)cc1 | 42.6% (active)
36 | O=C(NCCOc1ccccc1)c1ccccc1F | 6.6% (active)
37 | CCOc1cccc(/C=C/c2ccc3ccccc3n2)c1OC(C)=O | 2.8%
38 | CC1CCN(C(=O)COC(=O)c2cc(=O)[nH]c3ccccc23)CC1 | 5.98% (active)
39 | O=C(Nc1ccccc1)c1ccc2c(c1)OCCCO2 | 7.83% (active)
40 | CN1CCN(C(=O)c2ccc(-c3ccc(Br)cc3)o2)CC1 | 4.28% (active)
41 | CC1CCCN(c2ccc(C(=O)NCCc3ccccc3)cn2)C1 (stereo not drawn) | 3.59% (active)
42 | Brc1ccc2nc(N3CCCC3)sc2c1 | 4.08% (active)
43 | Cc1ccc(N/C=C/C(=O)c2ccccc2)cc1C | 4.16% (active)
44 | Cc1cc(C(=O)NCCc2ccc(Cl)cc2)c(C)o1 | 2.83%
45 | O=C(N/N=C\C1CC=CCC1)c1ccc(Br)o1 (stereo not drawn) | 0.2%
46 | O=C(c1cc(-c2cccs2)on1)N1CCCCC1 | 4.85% (active)
47 | Cc1ccc(-n2cc3ccc([N+](=O)[O-])cc3n2)cc1 | 6.18% (active)
48 | CCCOc1ccc(C(=O)NCCc2ccccc2)cc1 | 4.75% (active)
49 | O=c1c2c(nc3n1CCCCC3)sc1c(O)cccc12 | 7.48% (active)
50 | Fc1ccc2cnc(-c3ccccc3)cc2c1 | 5.1% (active)
51 | Cc1ccnc(NC(=O)CCNS(=O)(=O)c2ccc(C)c(C)c2)c1 | 9.35% (active)
52 | C=CCn1c(SCC(=O)Nc2ccc(NC(C)=O)cc2)nc2sc(C)c(C)c2c1=O | -2.48%

Row | Structure (SMILES) | inhibition
53 | CCc1ccc(NC(=O)N2CCc3ccccc3C2)cc1 | 2.82%
54 | COC(=O)Nc1nc2ccc(C(=O)C3CC3)cc2[nH]1 | -5.19%
55 | O=C(Nc1ccc(Cl)c(Cl)c1)c1ccccc1NC(=O)C1CC=CCC1C(=O)O (stereo not drawn) | 4.5% (active)
56 | COc1ccc(CCNC(=O)COC(=O)Cc2ccccc2F)cc1 | -0.5%
57 | CN(C(=O)c1cc2c(=O)n3ccccc3nc2s1)C1CCCCC1 | 3.77% (active)
58 | COc1ccc(C(=O)NCC[N+](C)(C)C)cc1 | 1.97%
59 | O=C1C(C=NCC2CCCO2)=C(O)c2ccccc21 (stereo not drawn) | 4.34% (active)
60 | S=C(c1ccc(-c2ccccc2)o1)N1CCCCC1 | 5.47% (active)
61 | O=C(c1cnn(-c2ccc(Cl)cc2)c1)c1ccccc1O | 7.41% (active)
62 | CSCCC(NC(=O)c1ccco1)C(=O)Nc1cc(C)ccn1 (stereo not drawn) | 7.83% (active)
63 | Cc1nc(NC(=O)c2ccc3c(c2)OCCO3)ccc1Br | 7.07% (active)
64 | Cc1nc2cc(NC(=O)Nc3cccc(F)c3)ccc2n1C | 8.9% (active)
65 | Cc1cc(OCc2cc(C(=O)NCc3cc(C(C)C)no3)no2)cc(C)c1Cl | 3.41% (active)
66 | COc1ccc(-c2cn3ccsc3n2)cc1 | 6.15% (active)
67 | Cc1ccc(C(=O)NNC(=O)c2ccc3c(c2)OCCO3)cc1 | 2.35%
68 | CCOc1ccc(-c2nnc(-c3ccco3)o2)cc1 | 3.8% (active)
69 | CC[C@]1(O)CC2CN(CCc3c([nH]c4ccccc34)[C@@](C(=O)OC)(c3cc4c(cc3OC)N(C=O)[C@H]3[C@@](O)(C(=O)OC)[C@H](OC(C)=O)[C@]5(CC)C=CCN6CC[C@]43[C@@H]65)C2)C1 (stereo partly drawn) | -7.3%
70 | COc1ccc2nc(SCc3ccccc3)nc(C)c2c1 | 8.35% (active)
71 | O=C(CCc1ccccc1)Nc1ncc([N+](=O)[O-])s1 | 1.92%
72 | COc1ccc(-c2cn3ccc(C)cc3n2)cc1 | 3.87% (active)
73 | COc1ccc(/C=C/C(=O)Nc2ccc(C34CC5CC(CC(O)(C5)C3)C4)cc2)cc1OC | -4.01%
74 | Nc1ccc2nn(-c3ccc(Cl)cc3)nc2c1 | 10.2% (active)
75 | COc1ccc(-c2csc(Nc3ccccn3)n2)cc1 | 5.68% (active)
76 | O=c1c2c(nc3cc(-c4cccc(Cl)c4)[nH]n13)CCCC2 | 5.64% (active)
77 | Cc1ccnc(NC(=O)CNC(=O)c2ccccc2)c1 | 2.35%
78 | CC(C)(O)C#Cc1ccc(CNC[C@H]2O[C@@H](n3cnc4c(=O)[nH]c(N)nc43)[C@H](O)[C@@H]2O)s1 | -0.84%

Row | Structure (SMILES) | inhibition
79 | O=C(Nc1ncccc1O)c1ccc(S(=O)(=O)N2CCCCCC2)cc1 | 2.43%
80 | COc1ccc(CCOC2OC(CO)C(OC(=O)/C=C/c3ccc(O)c(OC)c3)C(O[C@H]3O[C@@H](C)[C@H](O)[C@@H](O)[C@H]3O)C2O)cc1O (stereo partly drawn) | 1.22%
81 | CC(C)c1ccc(Nc2ncccc2C#N)cc1 | 5.42% (active)
82 | CC(C)Cc1cc(C(=O)NCCc2ccccc2)no1 | 4.55% (active)
83 | NC(=O)CSc1nnc(NC(=O)c2ccc3ccccc3c2)s1 | 7.69% (active)
84 | CCN(c1ccccc1)S(=O)(=O)c1ccc(OCC(=O)N2CCCC2)cc1 | 1.13%
85 | O=C(Nc1ccccc1)Nc1nc2ccccc2s1 | 10.3% (active)
86 | CC(C)c1ccc(C=NNc2ccc([N+](=O)[O-])cn2)cc1 | 7.98% (active)
87 | COc1ccccc1Cc1c(-c2ccc(F)cc2)nc2ccc(C)cn12 | 3.36% (active)
88 | COc1ccc(-c2csc(-c3cccs3)n2)cc1OC | 5.61% (active)
89 | O=C(O)c1ccc(N/N=C/c2cn(-c3ccccc3)nc2-c2cccs2)cc1 | 6.77% (active)
90 | CCCNC(=O)C1CC(=O)N(c2ccc(OCc3ccccc3)cc2)C1 (stereo not drawn) | 4.36% (active)
91 | O=C(Nc1ncccc1O)c1ccc(C(=O)c2ccccc2)cc1 | 35.8% (active)
92 | CCOC(=O)c1c(S(=O)(=O)Nc2ccc(CN3CCC(C)CC3)cc2)c(C)n(C)c1C | 1.43%
93 | Cc1ccccc1OCC(=O)Nc1ccc2c(c1)ncn2C | 5.06% (active)
94 | COc1ccc(Nc2ncc(F)c(N3CCOCC3)n2)cc1 | 7.01% (active)
95 | CCCc1cc(C(=O)Nc2ccc(Cl)cn2)cs1 | 6.47% (active)
96 | COc1cccc(/C=C/C(=O)Nc2ccc3c(c2)OCCO3)c1 | 3.61% (active)
97 | COc1cc(/C=N/O)ccc1OCc1ccc([N+](=O)[O-])cc1 | 6.8% (active)
98 | COC(=O)c1sc(NC(=O)c2ccc(OC)cc2OC)nc1C | 3.15% (active)
99 | O=C(NCCc1ccc(F)cc1)c1ccc2nccnc2c1 | 8.87% (active)
100 | CN1CCN(c2ccc(NC(=O)c3ccc4c(c3)OCCO4)cc2Cl)CC1 | 4.72% (active)
101 | O=C(c1cc(-c2ccccc2O)on1)N1CCCC1 | 7.17% (active)
102 | COc1ccc2nc(-c3ccccn3)ccc2c1 | 5.03% (active)
103 | c1ccc2[nH]c(-c3nc4ccccc4[nH]3)nc2c1 | 8.74% (active)
